SUMO Mot1 rescue: SUMOylation pathway inhibition by Mot1-301 growth rescue. AID 2716. S. cerevisiae Mot1-301 growth rescue, ATP luminescence, 38.5C; percent above DMSO median, 100 means doubled. growth rescue, % at 18.8 µM. 320,000 compounds, 1% hits;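 active = every valid replicate shows activation above 250% relative to neutral control wells; inactive = the rest, any valid replicate at or below 250%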;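 note: OY570 slx delta 5 strain wells were the positive control but not used for scaling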
A1 inh: inhibitors of the anti-apoptotic protein A1, read as caspase activation | MEF A1-2A-BIM cells, Caspase-Glo 3/7 luminescence, 3 h; percent of clofoctol response, vehicle zero | caspase activation, % (test concentration not listed) | 330,000 compounds, 0.066% hits | AID 2462;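 active = over half of replicate activation scores above 10%, or exactly half above 10 with the replicate mean above 10; inconclusive = replicate mean below 10 yet half the replicates above 10; inactive = over half of replicates below 10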
AHR act: activates the human aryl hydrocarbon receptor; 320,000 compounds, 2.5% hits; AHR-responsive luciferase reporter cells, luminescence; AID 2796; P35869; activation, % at 5 µM; in the data active = activation above about 47%;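 note: 0% = vehicle wells and 100% = reference agonist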
ALR inh: inhibitors of human sulfhydryl oxidase ALR | P55789 | inhibition, % (concentration not given with the values) | AID 485317 | purified ALR, DTT oxidation, H2O2 HRP-luminol luminescence | 290,000 compounds, 3.8% hits;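 active = mean replicate inhibition above about 79%, with every replicate also reaching it, limit read from the data; inconclusive = only one of the two criteria met; inactive = mean below limit and not every replicate reaching it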
Efflux pump inh: inhibitors of Candida antifungal efflux pumps expressed in yeast. S. cerevisiae Candida pump triplex, Nile Red efflux. inhibition, % at 10 µM. 330,000 compounds, 0.44% hits;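 active = plate passing quality check with inhibition over a set limit, or well fluorescence over plate mean plus 4 SD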;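 note: Nile Red retained in pooled yeast measured as flow cytometry median fluorescence; 0% = buffer negative control and 100% = Enniatin B positive control; higher means more Nile Red kept so more efflux inhibition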
VLA-4 inh: inhibition in a human VLA-4 binding assay. P13612. VLA-4 expressing cells, ligand binding flow cytometry. inhibition, % (about 7 µM as worked out from the volumes in the protocol). 330,000 compounds, 0.2% hits; in the data active = inhibition above about 50%
Target sequence (P13612 whole entry, looked up): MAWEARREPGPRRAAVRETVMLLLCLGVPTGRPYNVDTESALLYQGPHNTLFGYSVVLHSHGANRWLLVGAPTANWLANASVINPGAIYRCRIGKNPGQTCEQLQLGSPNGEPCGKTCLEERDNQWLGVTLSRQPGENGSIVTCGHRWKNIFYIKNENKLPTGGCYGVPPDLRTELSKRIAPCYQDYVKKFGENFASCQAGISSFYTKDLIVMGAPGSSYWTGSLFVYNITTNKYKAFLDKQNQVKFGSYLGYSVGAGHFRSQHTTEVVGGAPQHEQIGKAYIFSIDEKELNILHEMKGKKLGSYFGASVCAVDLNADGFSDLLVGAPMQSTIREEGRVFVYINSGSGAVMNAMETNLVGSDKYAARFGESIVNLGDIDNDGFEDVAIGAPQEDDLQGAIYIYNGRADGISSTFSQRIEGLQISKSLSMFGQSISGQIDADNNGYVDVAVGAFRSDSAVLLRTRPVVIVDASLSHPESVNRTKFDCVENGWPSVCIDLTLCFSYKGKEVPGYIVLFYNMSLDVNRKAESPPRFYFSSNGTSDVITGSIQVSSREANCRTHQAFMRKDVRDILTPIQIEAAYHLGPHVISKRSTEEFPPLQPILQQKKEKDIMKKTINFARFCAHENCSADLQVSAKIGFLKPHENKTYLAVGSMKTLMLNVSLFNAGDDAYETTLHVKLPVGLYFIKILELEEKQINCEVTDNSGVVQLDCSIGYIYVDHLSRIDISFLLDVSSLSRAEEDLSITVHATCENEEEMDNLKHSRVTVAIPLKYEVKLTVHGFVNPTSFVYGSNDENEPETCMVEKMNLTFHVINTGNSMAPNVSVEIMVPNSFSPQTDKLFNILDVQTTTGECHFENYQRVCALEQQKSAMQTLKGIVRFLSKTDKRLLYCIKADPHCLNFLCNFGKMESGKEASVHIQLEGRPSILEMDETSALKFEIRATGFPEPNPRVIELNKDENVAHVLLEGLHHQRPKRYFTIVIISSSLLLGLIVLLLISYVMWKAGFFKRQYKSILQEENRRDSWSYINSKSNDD
VLA-4 mod pick: confirmation of allosteric modulators of human VLA-4 integrin. inhibition, % at 6.7 µM. U937 cells, HUTS-21 LIBS mAb binding, flow cytometry; LDV ligand present at threefold Kd. shares compounds with VLA-4 inh. 1,300 compounds, 2% hits; in the data active = inhibition above about 40%;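 note: 0% = ligand without compound and 100% = no ligand background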
Mot1 SUMO dose: inhibits SUMO pathway, affecting Mot1-301 yeast growth | shares compounds with SUMO Mot1 rescue | S. cerevisiae Mot1-301 galactose growth, ATP luminescence, 24 h; -100 = growth of slx-deleted rescue strain | growth activity, percent, % at 42 µM | 2,300 tested, under 10 active;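 active = Signal drops as the depositor expects, and the fitted half-maximal dose is no more than ten times the top valid tested dose; inconclusive = Poor fit, or a flat curve whose signal drops by 30% to 70%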;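 note: more negative values mean stronger growth rescue toward the control strain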
The depositor's hits bear a star; ? = inconclusive; . = no result given. An excerpt weighted towards active compounds, which were near 7.2% of everything screened.

SMILES	SUMO Mot1 rescue	A1 inh	AHR act	ALR inh	Efflux pump inh	VLA-4 inh	VLA-4 mod pick	others
Cc1ccccc1CS(=O)(=O)Cc1ccc(C(=O)NC2CCCC2)o1	0	0	2	32	0	-3	.
Cc1c(NC(=O)c2c(F)c(F)c(F)c(F)c2F)c(=O)n(-c2ccccc2)n1C	63	2	0	.	1	4	0
CC(C(=O)NCC1CCCCC1)N1CCN(S(=O)(=O)/C=C/c2ccccc2)CC1 (stereo not given)	-12	0	3	-29	1	40	1
Cc1ccc(CNC(=O)CCCc2cn(C)c3ccccc23)cc1	5	0	4	-5	0	42	5
CCOC(=O)c1c(C)c(C(=O)NCC2CCCO2)c(C)n1CC (stereo not given)	-17	2	4	-2	0	0	.
CCOc1ccccc1NC(=O)C1CCCN(S(=O)(=O)c2ccc3c(c2)C(C)(C)C(=O)N3C)C1 (stereo not given)	-2	1	-1	1	0	50*	0
CC(=O)NC(Cc1cccc(C)c1)C(=O)NC1CCN(c2ncccc2[N+](=O)[O-])CC1 (stereo not given)	-2	0	-1	-8	0	-6	.
CC[C@@H]1C=C(C(=O)O)[C@H](c2ccc(OC)c(OC)c2)N1S(=O)(=O)c1ccc(C)cc1	-2	1	-1	.	0	28	1
Cc1ccccc1N=C1NC(=O)CC(c2ccccc2)S1 (stereo not given)	-2	0	5	-6	0	4	.
COc1cc(Cl)c(C)cc1NC(=O)c1ccc(S(C)(=O)=O)cc1	10	-1	-5	.	0	-15	.
CCOc1ncnc2c1[nH]c1ccccc12	3	0	13	-9	0	28	14
CC1=CC(=NOC(=O)/C=C/c2ccccc2)C=C(C)C1=O	-24	-3	3	59	0	-4	.
Cc1ccc(C)c(S(=O)(=O)N2CCN(Cc3cc4c(cc3O)OCO4)CC2)c1	6	-1	4	-67	0	1	.
CCOC(=O)c1ccc(NC(=O)CSc2nnc(CNC(=O)c3ccccc3F)o2)cc1	-2	0	1	70	0	0	.
O=C(c1cnccn1)N1CCN(C/C=C/c2ccccc2)CC1	.	0	-1	-2	0	-2	.
Cc1cc(C)n(/N=C/c2ccc(O)cc2)c(=O)c1C#N	4	1	1	-14	0	10	.
COc1ccccc1CNC(=O)c1ccc2nc(N3CCOCC3)sc2c1	-14	0	14	.	0	4	.
COC(=O)c1ccncc1C(=O)Nc1ccc(Oc2ncc(C(F)(F)F)cc2Cl)cc1	369*	0	0	1	0	50*	-19	Mot1 SUMO dose=-1
O=C(c1ccco1)N(CC1CCCO1)c1nc(-c2ccccc2)cs1 (stereo not given)	0	0	20	-2	0	43	.
Cc1ccc(C)c(S(=O)(=O)Nc2ccc3[nH]c(=O)[nH]c3c2)c1	8	1	0	-21	0	3	.
O=C(Nc1cccc2ccccc12)N1CCN(c2ncccn2)CC1	0	0	5	-15	0	-2	.
C=CCN1C(=O)c2ccccc2NC1c1ccc(Br)s1 (stereo not given)	-16	0	2	-2	0	2	.
COc1ccc(C)cc1NC(=O)Cn1c(=O)oc2ccccc21	486*	0	6	-1	0	44	-20	Mot1 SUMO dose=-1
O=C(CSc1ncnc2sc(-c3ccccc3)cc12)NC1CCS(=O)(=O)C1 (stereo not given)	5	-2	-2	30	0	13	.
CCOC(=O)c1c(C)[nH]c(C(=O)COC(=O)c2ccco2)c1C	14	2	4	0	0	4	6
SMILES	SUMO Mot1 rescue	A1 inh	AHR act	ALR inh	Efflux pump inh	VLA-4 inh	VLA-4 mod pick	others
Cc1ccccc1Oc1ccc(NC(=O)C2CC=CCC2C(=O)O)cc1 (stereo not given)	53	-1	-1	7	3	54*	5
CCCCN(C)CCNC(=O)c1cc2c(-c3ccccc3F)nn(C)c2s1	8	1	18	.	-1	7	.
CCCCc1nc(N2CCN(C(=O)c3ccco3)CC2)c(C#N)c2c1CCCC2	-6	1	1	0	0	14	.
Cc1ccc(Nc2c(-c3ccc(C)o3)nc3cnccn23)cc1	20	-1	18	.	0	-25	.
O=C(O)CC(c1ccc(F)cc1F)N1Cc2ccccc2C1=O (stereo not given)	-9	0	1	.	0	11	.
CCOc1ccccc1C1CC(=O)Nc2cc(OC)c(OC)c(OC)c21 (stereo not given)	-17	0	1	-28	0	7	-2
CN(C)c1ccc(CNS(=O)(=O)c2ccc3c(c2)C(C)(C)C(=O)N3C)cc1	2	-1	1	28	0	52*	-1
CN(C)S(=O)(=O)c1ccc(NC(=O)CSc2nnc(-c3ccco3)n2N)cc1	-12	1	-1	.	0	5	.
COc1ccc(N(CC(=O)Nc2ccc(F)c(F)c2)S(=O)(=O)c2c(C)n[nH]c2C)cc1	-13	0	7	2	0	4	0
CC1CC(C)CN(C(=O)c2ccc(C#N)cc2)C1 (stereo not given)	.	-1	-1	-16	0	60*	10
C/C(CC(=O)Nc1cccc2c1CCCC2)=N\NC(=O)c1cccc2ccccc12	-12	1	8	3	0	43	2
CC(C)CCN(CC(=O)NCc1ccc(F)cc1)S(=O)(=O)c1ccccc1F	-2	1	0	6	0	1	0
COc1ccccc1C(=O)Nc1ccc(N2CCN(C(C)=O)CC2)cc1	-14	0	-6	30	0	6	.
C=CC[n+]1c(C)csc1Nc1ccc(C)cc1	3	1	-5	99*	0	52*	0
Cc1cc2c(c(SCC(=O)Nc3ccc(C)c(C)c3)n1)C(=O)OC2	-1	1	9	-15	0	-15	.
O=C(NCCc1ccccc1)c1ccc2nc(N3CCOCC3)sc2c1	195	0	20	45	0	-18	10
NS(=O)(=O)c1cccc(NC(=O)CCN2C(=O)C3CCCCC3C2=O)c1 (stereo not given)	43	0	0	.	0	53*	-5

Bioassay records deposited in PubChem BioAssay by several laboratories.
